# Assay results published in PubChem BioAssay (NCATS).
# Results filed as inconclusive are left out. A call without a number means that no potency is given here. Activity calls are given as the source filed them. Calls follow the shape of the full dose curve. Starred links: 1 amine or outer side, 2 acyl side, 3 side chain; linkers in the order of their positions; H or OH if unused. Positions of bridges follow the written chain, without caps; N, C: chain ends. Non-standard residues stand in square brackets, D forms with d. Residues, ends and D or L forms follow the SMILES beside them. ξ: configuration not given here. *: point of attachment. ΔAla(3-NHCONH2) = NC(=O)NC=C(N)C(=O)O; X1 = NC1=NCCC(C(N[*:1])C(=O)[*:2])N1; ξβ3hOrn = NCCCC(N)CC(=O)*; Dap = NC[CH](N)C(=O)O
# Test: Primary qHTS for inhibitors of MERS-S pseudo-typed particle cell entry (AID 1479149); also: nearly all actives have a fitted effect of over 60% in size
# Settings: MERS-S pseudotyped particle entry, luciferase; series mostly up to 57.1 µM
# Potency is read from the fitted curve at half-maximal effect.
SMILES,Potency,outcome
CN(C)[C@@H]1C(=O)C(C(N)=O)=C(O)[C@@]2(O)C(=O)C3=C(O)c4c(O)ccc(Cl)c4[C@@H](O)[C@H]3C[C@@H]12,inactive,
Cc1cc(C)cc(OCC2CNC(=O)O2)c1 (configuration not stated),inactive,
CN/C(=C\[N+](=O)[O-])NCCSCc1ccc(CN(C)C)o1,inactive,
NS(=O)(=O)c1cc2c(cc1Cl)NC=NS2(=O)=O,inactive,
COc1ccccc1OCC(O)COC(N)=O (configuration not stated),inactive,
C[C@@H](c1ncncc1F)C(O)(Cn1cncn1)c1ccc(F)cc1F (some centres not stated),inactive,
NNCCc1ccccc1,inactive,
CC(=O)SC[C@@H](C)C(=O)N1CCC[C@H]1C(=O)N[C@@H](Cc1ccccc1)C(=O)O,inactive,
CC(=O)OCC(CCn1cnc2cnc(N)nc21)COC(C)=O,inactive,
N[C@@H](C(=O)N[C@@H]1C(=O)N2C(C(=O)O)=C(Cl)CS[C@H]12)c1ccccc1,,inactive [at 11.4 µM]
O=C1NC(=O)C(c2ccccc2)(c2ccccc2)N1,inactive,
COC(=O)[C@@H]1CC2=CC(=O)CC[C@]2(C)[C@@]23O[C@@H]2C[C@@]2(C)[C@@H](CC[C@@]24CCC(=O)O4)[C@H]13,inactive,
CN(CCOc1ccc(CC2SC(=O)NC2=O)cc1)c1ccccn1 (configuration not stated),inactive,
CN(C)CCCN1c2ccccc2CCc2ccc(Cl)cc21,11.2 µM (active),
CCOc1ccc2ccccc2c1C(=O)N[C@@H]1C(=O)N2[C@@H]1SC(C)(C)[C@@H]2C(=O)O,inactive,
CO/N=C(\C(=O)N[C@@H]1C(=O)N2C(C(=O)O)=C(CSc3nc(=O)c(O)nn3C)CS[C@H]12)c1csc(N)n1,inactive,
CCCc1nc2c(C)cc(-c3nc4ccccc4n3C)cc2n1Cc1ccc(-c2ccccc2C(=O)O)cc1,inactive,
O=C1CCC(N2C(=O)c3ccccc3C2=O)C(=O)N1 (configuration not stated),inactive,
NC(=O)c1cn(Cc2c(F)cccc2F)nn1,inactive,

SMILES,Potency,outcome
CN(C)CCc1c[nH]c2ccc(CS(=O)(=O)N3CCCC3)cc12,inactive,
COc1ccc(C(CN(C)C)C2(O)CCCCC2)cc1 (configuration not stated),inactive,
CCOC(=O)[C@H](CCc1ccccc1)N[C@@H](C)C(=O)N1[C@H](C(=O)O)C[C@@H]2CCC[C@@H]21,inactive,
O=C(O)CCCc1ccccc1,inactive,
Cc1ccc(S(=O)(=O)NC(=O)NN2CCCCCC2)cc1,inactive,
O=c1[nH]cnc2c1ncn2[C@H]1CC[C@@H](CO)O1,inactive,
CC(C)NCC(O)COc1cccc2[nH]ccc12 (configuration not stated),inactive,
CC(C)(C)C(=O)OCOP(=O)(COCCn1cnc2c(N)ncnc21)OCOC(=O)C(C)(C)C,inactive,
CC(=O)Oc1cc2c(s1)CCN(C(C(=O)C1CC1)c1ccccc1F)C2 (configuration not stated),inactive,
C[C@](N)(Cc1ccc(O)c(O)c1)C(=O)O,inactive,
CS(=O)(=O)OCCCCOS(C)(=O)=O,inactive,
CCn1cc(C(=O)O)c(=O)c2ccc(C)nc21,inactive,
Nc1cccc2c1CN(C1CCC(=O)NC1=O)C2=O (configuration not stated),inactive,
Cc1onc(-c2c(Cl)cccc2Cl)c1C(=O)N[C@@H]1C(=O)N2[C@@H]1SC(C)(C)[C@@H]2C(=O)O,inactive,
NCCCC(N)CC(=O)NCC1NC(=O)C(CO)NC(=O)C(N)CNC(=O)C(C2CCN=C(N)N2)NC(=O)C(=CNC(N)=O)NC1=O (stereo not drawn) (H-[Dap]S[Dap](ξβ3hOrn)[ΔAla(3-NHCONH2)][X1]; lactam 1-C; configuration not given here),,inactive [at 0.573 µM]
CC[C@]1(O)C[C@@H]2CN(CCc3c([nH]c4ccccc34)[C@@](C(=O)OC)(c3cc4c(cc3OC)N(C)[C@H]3[C@@](O)(C(=O)OC)[C@H](OC(C)=O)[C@]5(CC)C=CCN6CC[C@]43[C@@H]65)C2)C1,inactive,
C[C@@H](O)[C@H]1C(=O)N2C(C(=O)O)=C(S[C@@H]3CN[C@H](CNS(N)(=O)=O)C3)[C@H](C)[C@H]12,inactive,
COc1cc(C(=O)NCc2ccc(OCCN(C)C)cc2)cc(OC)c1OC,inactive,
